# According to PubChem BioAssay AID1159580 (chemical genetic matrix, 2015):
# Where “and” joins values, the source holds several entries; their conditions need not be identical. Identical values can stand only once. The whole screen tested about 5,500 compounds, of which about 2,000 (36%) were called active. Another 18% or so got no clear call; they are omitted. Cut-off read from the data, not from the text of the source: active = normalized growth mostly below about 0.91 (no sharp cut-off); inconclusive = no clear call, values can overlap the other calls; inactive = mostly above about 0.92. The list shows a part of the results.
# Assay: chemical genetic growth profiling, strain panel (AID 1159580);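 note: tested at 20 µM; growth read once vehicle control cultures reached saturation at 30 °C; 1 = growth at the plate median or of vehicle wells; lower values mean less growth of the strain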
# Conditions: growth OD
smiles,measurement,setting,value
COc1cc(OC)c2c(=O)cc(-c3ccccc3)oc2c1,normalized growth,"S. cerevisiae deletion strains, locus YAL013W, strain DEP1, stronger effect = lower value",0.912 (inactive)
same,normalized growth,"S. cerevisiae deletion strains, locus YBR021W, strain FUR4, stronger effect = lower value",0.978 (inactive)
same,normalized growth,"S. cerevisiae deletion strains, locus YBR229C, strain ROT2, stronger effect = lower value",0.949 (inactive)
same,normalized growth,"S. cerevisiae deletion strains, locus YCL029C, strain bik1, stronger effect = lower value",0.957 (inactive)
same,normalized growth,"S. cerevisiae deletion strains, locus YDL035C, strain GPR1, stronger effect = lower value",0.864 (inactive)
same,normalized growth,"S. cerevisiae deletion strains, locus YDL074C, strain BRE1, stronger effect = lower value",0.764 (active)
same,normalized growth,"S. cerevisiae deletion strains, locus YDL101C, strain DUN1, stronger effect = lower value",0.925 (inactive)
same,normalized growth,"S. cerevisiae deletion strains, locus YDL134C, strain PPH21, stronger effect = lower value",0.886 (active)
same,normalized growth,"S. cerevisiae deletion strains, locus YDL185W, strain tfp1, stronger effect = lower value",0.951 (inactive)
same,normalized growth,"S. cerevisiae deletion strains, locus YDL192W, strain arf1, stronger effect = lower value",0.914 (active)
same,normalized growth,"S. cerevisiae deletion strains, locus YDR101C, strain arx1, stronger effect = lower value",0.936 (inactive)
same,normalized growth,"S. cerevisiae deletion strains, locus YDR150W, strain NUM1, stronger effect = lower value",0.949 (inactive)
same,normalized growth,"S. cerevisiae deletion strains, locus YDR162C, strain NBP2, stronger effect = lower value",0.752 (active)
same,normalized growth,"S. cerevisiae deletion strains, locus YDR318W, strain mcm21, stronger effect = lower value",0.868 (active)
same,normalized growth,"S. cerevisiae deletion strains, locus YDR388W, stronger effect = lower value",0.951 (inactive)
same,normalized growth,"S. cerevisiae deletion strains, locus YDR502C, strain sam2, stronger effect = lower value",0.907 (active)
same,normalized growth,"S. cerevisiae deletion strains, locus YEL061C, strain CIN8, stronger effect = lower value",0.941 (inactive)
same,normalized growth,"S. cerevisiae deletion strains, locus YER110C, stronger effect = lower value",0.914 (inactive)
same,normalized growth,"S. cerevisiae deletion strains, locus YER155C, strain BEM2, stronger effect = lower value",0.951 (inactive)
same,normalized growth,"S. cerevisiae deletion strains, locus YER167W, strain BCK2, stronger effect = lower value",0.899 (active)
same,normalized growth,"S. cerevisiae deletion strains, locus YGL078C, strain dbp3, stronger effect = lower value",0.961 (inactive)
same,normalized growth,"S. cerevisiae deletion strains, locus YGL086W, strain mad1, stronger effect = lower value",0.924 (active)
same,normalized growth,"S. cerevisiae deletion strains, locus YGL248W, strain PDE1, stronger effect = lower value",0.866 (active)
same,normalized growth,"S. cerevisiae deletion strains, locus YGR078C, strain PAC10, stronger effect = lower value",0.805 (active)
same,normalized growth,"S. cerevisiae deletion strains, locus YGR135W, strain pre9, stronger effect = lower value",0.819 (active)
same,normalized growth,"S. cerevisiae deletion strains, locus YGR229C, strain SMI1, stronger effect = lower value",0.664 (active)
same,normalized growth,"S. cerevisiae deletion strains, locus YGR252W, strain gcn5, stronger effect = lower value",0.793 (inactive)
same,normalized growth,"S. cerevisiae deletion strains, locus YHR030C, strain SLT2, stronger effect = lower value",0.718 (active) and 0.911 (inactive)
same,normalized growth,"S. cerevisiae deletion strains, locus YHR079C, strain IRE1 (second series), stronger effect = lower value",0.895 (active)
same,normalized growth,"S. cerevisiae deletion strains, locus YHR079C, strain IRE1, stronger effect = lower value",0.925 (inactive)
same,normalized growth,"S. cerevisiae deletion strains, locus YHR094C, strain hxt1, stronger effect = lower value",0.96 (inactive)
same,normalized growth,"S. cerevisiae deletion strains, locus YHR129C, strain ARP1, stronger effect = lower value",0.934 (inactive)
same,normalized growth,"S. cerevisiae deletion strains, locus YHR200W, strain rpn10, stronger effect = lower value",0.929 (inactive)
same,normalized growth,"S. cerevisiae deletion strains, locus YIL066C, strain RNR3, stronger effect = lower value",0.912 (inactive)
same,normalized growth,"S. cerevisiae deletion strains, locus YIL073C, strain SPO22, stronger effect = lower value",0.844 (inactive)
same,normalized growth,"S. cerevisiae deletion strains, locus YIL125W, strain kgd1, stronger effect = lower value",0.975 (inactive)
same,normalized growth,"S. cerevisiae deletion strains, locus YIR030C, strain dcg1, stronger effect = lower value",0.95 (inactive)
same,normalized growth,"S. cerevisiae deletion strains, locus YJL095W, strain BCK1, stronger effect = lower value",0.51 (active) and 0.918 (inactive)
same,normalized growth,"S. cerevisiae deletion strains, locus YJL134W, strain LCB3, stronger effect = lower value",0.948 (inactive)
same,normalized growth,"S. cerevisiae deletion strains, locus YJL168C, strain set2, stronger effect = lower value",0.944 (inactive)
same,normalized growth,"S. cerevisiae deletion strains, locus YJL187C, strain SWE1 (second series), stronger effect = lower value",0.879 (inactive)
same,normalized growth,"S. cerevisiae deletion strains, locus YJR043C, strain POL32, stronger effect = lower value",0.894 (inactive)
same,normalized growth,"S. cerevisiae deletion strains, locus YJR066W, strain TOR1, stronger effect = lower value",0.872 (inactive)
same,normalized growth,"S. cerevisiae deletion strains, locus YJR075W, strain HOC1, stronger effect = lower value",0.884 (inactive)
same,normalized growth,"S. cerevisiae deletion strains, locus YKL009W, strain mrt4, stronger effect = lower value",0.906 (inactive)
same,normalized growth,"S. cerevisiae deletion strains, locus YKL068W, stronger effect = lower value",0.967 (inactive)
same,normalized growth,"S. cerevisiae deletion strains, locus YKL085W, strain MDH1 (second series), stronger effect = lower value",0.963 (inactive)
same,normalized growth,"S. cerevisiae deletion strains, locus YKL085W, strain MDH1, stronger effect = lower value",0.963 (inactive)
same,normalized growth,"S. cerevisiae deletion strains, locus YKL190W, strain CNB1, stronger effect = lower value",0.948 (inactive)
same,normalized growth,"S. cerevisiae deletion strains, locus YKR001C, strain vps1, stronger effect = lower value",0.839 (active)
same,normalized growth,"S. cerevisiae deletion strains, locus YLR039C, strain RIC1, stronger effect = lower value",0.644 (active)
same,normalized growth,"S. cerevisiae deletion strains, locus YLR058C, strain SHM2, stronger effect = lower value",0.913 (inactive)
same,normalized growth,"S. cerevisiae deletion strains, locus YLR102C, strain apc9, stronger effect = lower value",0.958 (inactive)
same,normalized growth,"S. cerevisiae deletion strains, locus YLR113W, strain HOG1, stronger effect = lower value",0.952 (inactive)
same,normalized growth,"S. cerevisiae deletion strains, locus YLR262C, strain YPT6, stronger effect = lower value",0.652 (inactive)
same,normalized growth,"S. cerevisiae deletion strains, locus YLR268W, strain sec22, stronger effect = lower value",0.877 (active)
same,normalized growth,"S. cerevisiae deletion strains, locus YLR330W, strain CHS5, stronger effect = lower value",0.929 (inactive)
same,normalized growth,"S. cerevisiae deletion strains, locus YLR342W, strain FKS1 (second series), stronger effect = lower value",0.71 (active)
same,normalized growth,"S. cerevisiae deletion strains, locus YLR371W, strain rom2, stronger effect = lower value",0.959 (inactive)
same,normalized growth,"S. cerevisiae deletion strains, locus YLR418C, strain cdc73, stronger effect = lower value",0.685 (active)
same,normalized growth,"S. cerevisiae deletion strains, locus YML016C, strain PPZ1, stronger effect = lower value",0.929 (inactive)
same,normalized growth,"S. cerevisiae deletion strains, locus YML032C, strain rad52, stronger effect = lower value",0.757 (active)
same,normalized growth,"S. cerevisiae deletion strains, locus YML124C, strain tub3, stronger effect = lower value",0.952 (inactive)
same,normalized growth,"S. cerevisiae deletion strains, locus YMR078C, strain ctf18, stronger effect = lower value",0.912 (inactive)
same,normalized growth,"S. cerevisiae deletion strains, locus YMR223W, strain ubp8, stronger effect = lower value",0.875 (active)
same,normalized growth,"S. cerevisiae deletion strains, locus YMR263W, strain SAP30, stronger effect = lower value",0.871 (active)
same,normalized growth,"S. cerevisiae deletion strains, locus YMR307W, strain GAS1, stronger effect = lower value",0.625 (inactive)
same,normalized growth,"S. cerevisiae deletion strains, locus YNL067W, strain RPL9B, stronger effect = lower value",0.889 (inactive)
same,normalized growth,"S. cerevisiae deletion strains, locus YNL128W, strain TEP1, stronger effect = lower value",0.939 (inactive)
same,normalized growth,"S. cerevisiae deletion strains, locus YNL153C, strain GIM3, stronger effect = lower value",0.924 (inactive)
same,normalized growth,"S. cerevisiae deletion strains, locus YNL183C, strain NPR1, stronger effect = lower value",0.88 (inactive)
same,normalized growth,"S. cerevisiae deletion strains, locus YNL233W, strain BNI4, stronger effect = lower value",0.846 (active)
same,normalized growth,"S. cerevisiae deletion strains, locus YNL250W, strain rad50, stronger effect = lower value",0.923 (inactive)
same,normalized growth,"S. cerevisiae deletion strains, locus YNL271C, strain bni1, stronger effect = lower value",0.943 (inactive)
same,normalized growth,"S. cerevisiae deletion strains, locus YNL298W, strain CLA4, stronger effect = lower value",0.941 (inactive)
same,normalized growth,"S. cerevisiae deletion strains, locus YNL307C, strain MCK1, stronger effect = lower value",0.533 (active)
same,normalized growth,"S. cerevisiae deletion strains, locus YNL322C, strain KRE1, stronger effect = lower value",0.946 (inactive)
same,normalized growth,"S. cerevisiae deletion strains, locus YNR052C, strain pop2, stronger effect = lower value",0.902 (active)
same,normalized growth,"S. cerevisiae deletion strains, locus YOL006C, strain TOP1, stronger effect = lower value",0.472 (active)
same,normalized growth,"S. cerevisiae deletion strains, locus YOL012C, strain htz1",0.858 (inactive)
same,normalized growth,"S. cerevisiae deletion strains, locus YOL147C, strain pex11, stronger effect = lower value",0.944 (inactive)
same,normalized growth,"S. cerevisiae deletion strains, locus YOR061W, strain CKA2, stronger effect = lower value",0.941 (inactive)
same,normalized growth,"S. cerevisiae deletion strains, locus YOR069W, strain VPS5, stronger effect = lower value",0.95 (inactive)
same,normalized growth,"S. cerevisiae deletion strains, locus YOR136W, strain idh2, stronger effect = lower value",0.965 (inactive)
same,normalized growth,"S. cerevisiae deletion strains, locus YOR144C, strain elg1, stronger effect = lower value",0.949 (inactive)
same,normalized growth,"S. cerevisiae deletion strains, locus YOR184W, strain ser1, stronger effect = lower value",0.792 (active)
same,normalized growth,"S. cerevisiae deletion strains, locus YOR231W, strain MKK1, stronger effect = lower value",0.925 (inactive)
same,normalized growth,"S. cerevisiae deletion strains, locus YOR316C, strain cot1, stronger effect = lower value",0.943 (inactive)
same,normalized growth,"S. cerevisiae deletion strains, locus YPL055C, strain LGE1, stronger effect = lower value",0.83 (inactive)
same,normalized growth,"S. cerevisiae deletion strains, locus YPL241C, strain CIN2, stronger effect = lower value",0.946 (inactive)
same,normalized growth,"S. cerevisiae deletion strains, locus YPL256C, strain CLN2, stronger effect = lower value",0.911 (inactive)
same,normalized growth,"S. cerevisiae deletion strains, locus YPR119W, strain clb2, stronger effect = lower value",0.945 (inactive)
same,normalized growth,"S. cerevisiae deletion strains, locus YPR141C, strain kar3, stronger effect = lower value",0.967 (inactive)
same,normalized growth,"S. cerevisiae deletion strains, locus YPR163C, strain tif3, stronger effect = lower value",0.785 (active)
same,normalized growth,"S. cerevisiae deletion strains, locus YPR167C, strain met16, stronger effect = lower value",0.951 (inactive)
same,normalized growth,"S. cerevisiae deletion strains, strain wtn01, stronger effect = lower value",0.868 (active)
same,normalized growth,"S. cerevisiae strains, strain wild type, stronger effect = lower value",0.905 (inactive)
